In the library only some 2.6% were active in any assay of this set; here they are far more common.
TLR9-MyD88 block: blocks human TLR9 binding to MyD88; Q9NR96+Q99836; CHO BLA complementation TLR9-MyD88, CCF4 FRET ratio; inhibition, % at 4.98 µM; 340,000 tested, 0.21% active; AID 504734;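 active = inhibition above the mean over all tested compounds plus 3 SD, cut at about 21% in these data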;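 also: 0% = DMSO only wells and 100% = clavulanate BLA inhibitor control wells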
PRMT1 FP inh: PRMT1 (human) inhibition, primary screen; Q99873; recombinant PRMT1, activity-based probe fluorescence polarization; inhibition, % at 2.79 µM; 370,000 tested, 1.3% active; AID 652257;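 active = inhibition above about 21% made by adding two undisclosed values, limit read from the data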
Target sequence (Q99873 whole entry, looked up): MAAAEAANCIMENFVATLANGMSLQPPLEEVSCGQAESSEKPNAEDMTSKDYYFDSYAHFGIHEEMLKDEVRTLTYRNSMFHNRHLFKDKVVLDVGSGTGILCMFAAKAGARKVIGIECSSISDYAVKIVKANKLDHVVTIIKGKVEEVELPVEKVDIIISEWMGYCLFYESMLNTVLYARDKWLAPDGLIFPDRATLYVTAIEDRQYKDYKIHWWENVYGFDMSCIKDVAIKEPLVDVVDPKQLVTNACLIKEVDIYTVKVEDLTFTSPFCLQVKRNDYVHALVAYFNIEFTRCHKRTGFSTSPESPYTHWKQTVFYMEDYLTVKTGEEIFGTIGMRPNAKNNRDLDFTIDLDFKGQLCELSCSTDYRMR
ABHD5 PLIN5 PPI: inhibitors of human ABHD5-perilipin-5 interaction | AID 602281 | Q00G26+Q8WTS1 | Split G. princeps luciferase complementation, luminescence, 4 h | inhibition, % at 4 µM | 360,000 tested, 0.78% active;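 active = inhibition above the mean inhibition across every tested compound plus 3 SD, cut at about 22% in these data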;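 also: 0% = DMSO only wells and the 100% control is not disclosed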
TLR4-MyD88 BLA: inhibitors of human TLR4-MyD88 binding | inhibition, % at 8.4 µM | 200,000 tested, 0.18% active | HeLa CL3-4 TLR4/MyD88 BLA complementation, FRET ratio | AID 861; in the data active = inhibition above about 25%;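 also: 0% = vehicle and 100% = reference inhibitor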
NOD2-RIPK2 inh: NOD2-RIPK2 protein interaction inhibition; CHO BLA complementation NOD2-RIPK2, CCF4 ratio; 360,000 tested, 0.38% active; O43353; inhibition, % at 4.98 µM; in the data active = inhibition above about 21%;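 also: 0% = vehicle only and 100% = reference blocker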
Granule exo inh: lytic granule exocytosis inhibition. TALL-104 LAMP-1 surface exposure, flow cytometry; cells stimulated with thapsigargin and PMA. inhibition, % at 10 µM. 360,000 tested, 0.66% active;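 active = inhibition above about 55%, limit read from the data; inconclusive = no clear call, values can overlap the other calls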
Exocytosis CP01: lytic granule exocytosis inhibition. AID 651954. shares compounds with Granule exo inh. TALL-104 cells, LAMP-1 externalization, flow cytometry; stimulated with PMA plus thapsigargin. 1,500 tested, 11% active. inhibition, % at 10 µM; in the data active = inhibition above about 60%;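 also: 0% = stimulated vehicle wells and 100% = unstimulated wells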
* = called active by the depositor; ? = inconclusive; / = no result shown.

SMILES | TLR9-MyD88 block | PRMT1 FP inh | ABHD5 PLIN5 PPI | TLR4-MyD88 BLA | NOD2-RIPK2 inh | Granule exo inh | Exocytosis CP01
COC(=O)c1cc2c(c3c4cc(F)ccc4n(S(=O)(=O)c4cccc(C)c4)c13)C(=O)N(C)C2 | / | 0.8 | / | / | / | / | /
O=C1CC/C=C\C[C@@H](CC(=O)N(CCO)Cc2ccccc2)C(=O)N[C@H](Cc2ccccc2)CO1 | 8.5 | -1.8 | -0.4 | / | -4.0 | 80.9* | -14.7
Cc1ccccc1C(=O)N1CCC[C@@H]1C(=O)N1CCC[C@H]1C(=O)NCc1ccccc1 | / | -1.0 | / | / | / | / | /
O=C(N[C@H](C(=O)N1CCC[C@H]1C(=O)NC1CCCC1)C1CCCCC1)c1ccc(Cl)cc1Cl | / | 0.2 | / | / | / | / | /
O=C(c1cccs1)N1CCCC(c2nc3c(nnn3Cc3c(Cl)cccc3Cl)c(=O)[nH]2)C1 (stereo not given) | 5.0 | 1.1 | 8.3 | / | 0.9 | 76.8* | -8.7
O=C(CSc1nc2[nH]ncc2c(=O)[nH]1)Nc1cc(C(F)(F)F)ccc1Cl | -0.2 | -1.6 | 7.7 | / | 1.4 | 11.5 | /
CCn1c(=O)c([N+](=O)[O-])c(NCC(O)c2ccccc2)c2ccccc21 (stereo not given) | -3.2 | 4.7 | -5.5 | 14.7 | -2.0 | 4.4 | /
O=C(Nc1nc(-c2nc3ccccc3s2)cs1)c1ccc(S(=O)(=O)N2CCOCC2)cc1 | 1.6 | -1.0 | -0.4 | -6.3 | -15.2 | 62.4* | 7.9
NC(=O)N/N=C/c1ccccc1OC(=O)c1cc2ccccc2oc1=O | 4.7 | 2.2 | 2.1 | / | -2.6 | -8.2 | /
CCCCCc1c(-c2cccc(F)c2)ncn1CCc1ccccc1OC | / | 0.2 | -3.4 | / | 1.9 | 55.5* | 67.7*
CCOc1cc(N2CCOCC2)c(OCC)cc1NS(=O)(=O)c1cc(NC(C)=O)ccc1OC | -8.6 | 2.7 | -2.0 | / | -5.6 | -6.1 | /
COc1ccccc1CNCCS(=O)(=O)NN1CCOCC1 | -9.6 | 2.2 | -28.4 | / | -1.6 | 0.3 | /
Cc1cc2c(cc1C)CSC(c1c(O)ccc3ccccc13)SC2 | 10.5 | 3.3 | -4.7 | 0.5 | -8.3 | 75.9* | 10.8
CC(=O)N1CCc2cc(Br)c(S(=O)(=O)NCc3ccc(Cl)cc3)cc21 | / | 0.0 | / | / | / | / | /
N#C/C(=C\c1ccc(O)c(O)c1)C(=O)N1CCCC1 | -3.6 | 6.0 | 3.8 | -3.4 | -14.8 | -3.2 | /
CCOc1ccc(Br)cc1S(=O)(=O)Nc1cccc(S(=O)(=O)N2CCOCC2)c1 | -6.8 | 5.4 | 6.8 | / | -5.6 | 96.6* | -13.8
CCCCCc1c(-c2cccc(OC)c2)ncn1CCc1ccccc1OC | / | -0.1 | -3.8 | / | -8.4 | 76.3* | 46.6
CC1CCCCC1NC(=O)COC(=O)c1c2c(nc3ccccc13)/C(=C\c1ccco1)CC2 (stereo not given) | 5.0 | 14.3 | 5.3 | / | -5.5 | 0.1 | /
CC(=O)c1c(CSc2ccccc2)oc2ccc(O)c(CN(C)C)c12 | -1.2 | 0.8 | 12.0 | / | -12.4 | 65.7* | -12.6
Clc1ccc(-c2nnc(Sc3nc4ccccc4o3)c3ccccc23)cc1 | 8.7 | -3.7 | 9.1 | 3.4 | 7.4 | 0.0 | /
Fc1cccc(NC(=S)N2CCc3ccccc32)c1 | -12.5 | 1.8 | -10.9 | / | -15.7 | 64.0* | -4.1
COc1ccccc1NC(=O)c1ccc(C(=O)c2ccccc2)o1 | -2.7 | -3.9 | 3.5 | 2.9 | 6.8 | 86.3* | -0.5
CC(CCN1CCN(c2ccc(F)cc2)CC1)c1ccccc1 (stereo not given) | -8.0 | -4.0 | -10.1 | / | -36.0 | 56.6* | -12.3
CCOC(=O)C1(CCOc2ccccc2)CCN(Cc2cccc(OC)c2OC)CC1 | -5.0 | -3.5 | -0.6 | / | 14.7 | 75.2* | -10.4
CC(Oc1cc2oc(=O)cc(-c3ccccc3)c2cc1Cl)C(=O)NCC1CCC(C(=O)O)CC1 (stereo not given) | 4.9 | 3.3 | 6.8 | / | -9.3 | -4.1 | /
SMILES | TLR9-MyD88 block | PRMT1 FP inh | ABHD5 PLIN5 PPI | TLR4-MyD88 BLA | NOD2-RIPK2 inh | Granule exo inh | Exocytosis CP01
Fc1cccc(CCN2CCNC[C@@H]2CC2CCCCC2)c1 | 3.5 | -0.8 | 5.3 | / | 10.4 | 61.8* | -11.3
CC(C)c1ccc(Oc2cccc3c2S(=O)(=O)N([C@H](C)c2ccccc2)C[C@@H](COCc2ccccc2)O3)cc1 | / | -1.2 | / | / | / | / | /
COc1cc(NC(=O)c2cccs2)c(OC)cc1NC(=O)CCC(=O)Nc1cccc2ncccc12 | -12.4 | -3.9 | 2.6 | -4.7 | 7.9 | 60.3* | -3.0
COc1ccccc1/C=C(/NC(=O)c1ccccc1)C(=O)NCCN1CCOCC1 | 1.9 | 1.1 | 7.2 | / | -1.2 | -10.6 | /
COc1ccccc1CCNC(=O)CCSc1nc(-c2ccco2)cc(C(F)(F)F)n1 | 3.8 | 22.9* | 0.7 | -6.7 | -2.3 | 63.7* | -4.6
COc1ccccc1Cc1c(-c2ccco2)nc2c3ccccc3ccn12 | / | 18.1 | 8.7 | / | -3.6 | 76.3* | -2.9
O=C(NCCc1c[nH]c2ccccc12)c1ccc2c(c1)ncn2C1CCCCC1 | / | -1.4 | / | / | / | / | /
CNC(=O)c1cccc(NC(=O)c2ccccc2OCc2ccccc2)c1 | -15.8 | 0.2 | -6.5 | / | -2.5 | 63.1* | -5.2
CC(=O)Nc1cccc(OCC(=O)NCCC2=CCCCC2)c1 | 0.1 | 5.2 | -5.4 | -0.4 | -13.2 | 94.8* | -14.3
C[C@@H](O)Cc1cn(CC(=O)NCCCCCCCCCCC(=O)N2CCNCC2)nn1 | 3.2 | 1.5 | -0.3 | / | -4.3 | 2.6 | /
CC[n+]1c(/C=C2\C=C(C)CC(C)C2)sc2ccccc21 (stereo not given) | 3.7 | / | 10.2 | 1.3 | 4.7 | 19.1 | /
COC(=O)c1cn(CCOc2ccc(C)cc2)c2ccccc12 | 3.2 | 1.6 | -15.7 | 9.9 | 3.5 | -1.9 | /
COc1ccc(-n2ccnc2CN2CCCC(CO)(Cc3cccc(OC)c3)C2)cc1 (stereo not given) | -5.2 | 0.1 | 0.0 | 2.5 | 19.0 | 59.8* | -13.1
O=C1N[C@@H](Cc2ccccc2)COC(=O)[C@H](Cc2ccc(F)cc2)C/C=C\C[C@H]1CC(=O)N(CCO)Cc1ccccc1 | -6.2 | -2.2 | 3.2 | / | 13.9 | 12.5 | /
O=C(NCc1ccccc1)[C@@H]1CCCN1C(=O)[C@H]1CCCN1C(=O)c1ccccc1 | / | -0.9 | / | / | / | / | /
O=C(Nc1cccc(-c2csc(Nc3cccc(C(F)(F)F)c3)n2)c1)c1ccccc1 | -6.4 | 8.3 | -24.1 | / | -2.4 | 75.4* | -8.1
CCOc1ccccc1N(C(=O)c1snc(C(N)=O)c1N)C(CC)C(=O)NC1CCCC1 (stereo not given) | -6.5 | -2.0 | 9.3 | / | -4.3 | 60.2* | -5.1
O=[N+]([O-])c1cccc(C(=S)N2CCN(c3ccccc3F)CC2)c1 | 3.1 | 8.8 | -0.5 | -2.1 | 0.9 | 1.6 | /
COc1cccc(CN2CCN(C(=O)c3ccco3)CC2)c1 | 4.0 | 0.0 | 7.2 | / | 8.9 | 87.0* | -9.7
CCOc1cc(-c2cc(-c3ccc(C)o3)nc(N)c2C#N)ccc1O | -1.6 | 0.9 | 6.8 | -4.6 | -5.4 | 0.1 | /
CCOc1ccc(-c2cnc(NCc3cccc4ccccc34)n2CCOC)cc1 | -1.6 | 0.5 | 7.0 | / | -2.8 | 111.1* | 0.8
O=C(COC(=O)CC1CC2CCC1C2)NCc1ccc(Cl)cc1 (stereo not given) | -9.9 | -1.2 | -2.9 | / | -2.6 | 63.2* | -4.9
c1ccc(OCc2nnc3sc(-c4cccs4)nn23)cc1 | 0.2 | 17.9 | -0.7 | 7.1 | -3.0 | -6.2 | /
